Laboratory results: PubChem BioAssay AID624256 (NMMLSC, 2012)
About 3,700 (1%) of roughly 360,000 compounds were called active. About 2% were inconclusive and are not listed.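 The calls were made as follows: active = normalized GFP-positive differentiation at or above the plate's own cutoff, the solvent-only control mean plus 3 SD; inconclusive = no clear call, values can overlap the other calls; inactive = the rest.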 Many of the other results were omitted from the sample, so actives are more common in it than they were.

experiment: HoxA9-arrested leukemia cell differentiation promoters – flow cytometry, MLPCN library, primary screen (AID 624256); conditions: ER-HoxA9 myeloid progenitors, lysozyme-GFP differentiation, at 10 µM; GFP+ MAC1+ double positive: measured here: differentiation confirmed by MAC1 staining, stronger effect = higher value; normalized GFP-positive differentiation: stronger effect = higher value;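 as to GFP+ MAC1+ double positive: cells exposed to compound for four days before flow analysis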;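 as to normalized GFP-positive differentiation: cells exposed to compound for four days before flow analysis; 0% = DMSO wells and 100% = fulvestrant positive control at 5 µM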

Structure (SMILES) | GFP+ MAC1+ double positive | outcome | normalized GFP-positive differentiation
Cc1c(C(=O)OCC(=O)N(CCC#N)c2ccccc2)oc2c1ccc1ccccc12 | 5% | – | 26.9% (active)
O=C(Nc1cccc2ccccc12)c1[nH]c(-c2ccccc2)c2c1C(=O)N(C1CC1)C2=O | 1.2% | inactive | –
Cc1ccc2[nH]c3c(=O)n(Cc4ccccn4)cnc3c2c1 | 3% | inactive | –
CC(C)c1nc2ccc(C(=O)O)cc2[nH]1 | 15% | – | 15.9% (active)
Cc1ccc2nc(NC(=O)C3CSC4(C)CCC(=O)N34)sc2c1 (stereo not drawn) | 1.7% | inactive | –
O=C(C[C@H]1CC[C@@H](NC(=O)c2ccncc2)[C@@H](CO)O1)NCC1CC1 | 0.9% | inactive | –
Cn1c(C(=O)NCCCN2CCN(c3cccc(Cl)c3)CC2)cc2c(=O)n(C)c3ccccc3c21 | 11.3% | – | 36.1% (active)
COC(=O)C1C(=O)c2c([nH]c(C(=O)OCCSC)c2C)CC1C (stereo not drawn) | 3.1% | inactive | –
CCCOc1ccc(C2=CSC3=NCCN23)cc1Cl | 0.8% | inactive | –
CC12CCC(=O)C=C1CCC1C2C(O)CC2(C)C1CCC2(O)C(O)CO (stereo not drawn) | 1.1% | inactive | –
Oc1cccc2cc(-c3ccncc3)cnc12 | 0.7% | inactive | –
O=c1[nH][nH]c2c1[C@H](c1ccc(Cl)cc1)O[C@H](CCc1ccccc1)C2 | 0.6% | inactive | –
CCCCNC(=O)C[C@@H]1C[C@@]2(C(=O)OC)CC(C)(C)CC=C2N(Cc2ccco2)C1=O | 2.1% | inactive | –
C[C@H](NC(=O)CC[C@H]1O[C@@H](n2ccc(=O)[nH]c2=O)[C@H](O)[C@@H]1O)c1cccc2ccccc12 | 1.1% | inactive | –
CC(C)(C)NC(=O)NC(=O)COC(=O)CCC1CCCCC1 | 0.5% | inactive | –
CC(=O)Nc1cccc(OCC(=O)/C=C2\N(C)c3ccccc3C2(C)C)c1 | 0.5% | – | 24.3% (active)
COC(=O)[C@]12CCCCC=C1N(Cc1ccc3c(c1)OCO3)C(=O)[C@H](CC(=O)NCc1cccs1)C2 | 0.4% | inactive | –
O=C(NCc1ccc(F)cc1F)[C@@H]1CCCN1C(=O)[C@@H]1CCCN1C(=O)c1cccc(Cl)c1 | 0.5% | inactive | –
CC(OC(=O)c1ccc(Cl)cc1O)C(=O)NCCC1=CCCCC1 (stereo not drawn) | 0.3% | inactive | –
O=C(Nc1cccc(NC(=O)c2ccccc2[N+](=O)[O-])c1)c1ccccc1Cl | 0.4% | inactive | –

Structure (SMILES) | GFP+ MAC1+ double positive | outcome | normalized GFP-positive differentiation
CCc1nc2c(OCc3ccc(Cl)cc3Cl)cccn2c1N(C)C(=O)C(C)C | 1.8% | inactive | –
CCc1nc2c(OCCOc3ccccc3)cccn2c1N(C)C(=O)c1ccc(OC)cc1 | 0.8% | inactive | –
COCCn1c(=S)[nH]c2cc(C(=O)NCCc3ccc(OC)c(OC)c3)ccc2c1=O | 2.7% | inactive | –
CC1CCc2sc(C(=O)NCC(c3ccco3)N3CCCCC3)cc2C1 (stereo not drawn) | 0.5% | inactive | –
CN(C)CCNC(=O)c1cccc(-c2cnc3c(NC=O)cc(-c4cccc(C(F)(F)F)c4)cn23)c1 | 2.2% | inactive | –
OC[C@@H]1CN(Cc2cccs2)C[C@H](n2cnc3c(Nc4ccccc4)ncnc32)O1 | 1.1% | inactive | –
O=C(Cc1cccs1)NCc1cccc(C(F)(F)F)c1 | 3.5% | – | 341% (active)
Cc1ccc(Nc2cc(C)nc3c(C)ccc([N+](=O)[O-])c23)cc1 | 8.4% | – | 156% (active)
CN1C(=O)[C@H]2[C@@H](C3CC3)N3C(=O)CN(Cc4ccccc4)C(=O)[C@@]3(C)[C@H]2C1=O | 1.6% | inactive | –
CCCCOCCCNC(=O)C[C@@H]1C[C@@]2(C(=O)OCC)CCCC=C2N(CCC2=CCCCC2)C1=O | 1.7% | inactive | –
COc1cc(OC)cc(C2=Cc3ccccc3C(CC(=O)c3ccco3)N2c2ccc(-c3cnc(OC)nc3)cc2)c1 (stereo not drawn) | 1% | inactive | –
Cc1ccc(C(=O)Nc2c(-c3ccccc3)[nH][nH]c2=O)cc1 | 0.3% | inactive | –
COC(=O)c1ccc2nc(-c3ccc(OC)c(OC)c3)c(Cc3ccccc3)n2c1 | 0.7% | inactive | –
COc1ccccc1/C=C/C=N/NC(=O)CN1CCN(Cc2ccccc2)CC1 | 0.2% | inactive | –
CCOC(=O)C1=C(CN2CCc3ccccc32)NC(=O)NC1c1cc(C)ccc1C (stereo not drawn) | 0.5% | inactive | –
CN(Cc1ccccc1F)c1cc2c(c3c1ccn3C)C1CCC2O1 (stereo not drawn) | 2.1% | inactive | –
O=[N+]([O-])c1ccc(CN2CC(N3CC=CC3)CS2(=O)=O)cc1 (stereo not drawn) | 0.8% | inactive | –
O=C(NC1CCCCC1)n1c(=O)oc2cc(S(=O)(=O)N3CCCCC3)ccc21 | 8.3% | inactive | –
CCN1C[C@@H]2[C@@H]3C(=O)N(C)C(=O)[C@@H]3[C@](C)(C1=O)N2C(=O)c1ccccc1 | 10.9% | – | 43.5% (active)
